PfHsp90 yeast 2: growth inhibition of yeast expressing Plasmodium Hsp90 | AID 504621 | 310,000 compounds, 0.32% hits | inhibition, % at 9.4 µM | S. cerevisiae expressing PfHsp90, BacTiter-Glo ATP, 48 h; yeast lacking PDR1 and PDR3 efflux regulators;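 active = every replicate shows inhibition above about 80%, whatever the replicate mean, limit read from the data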;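 note: 0% = DMSO neutral controls and 100% = 20 µM radicicol positive controls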
tim23-1 inh: inhibits growth of tim23-1 mutant yeast; S. cerevisiae tim23-1 growth, BacTiter-Glo luminescence, 24 h; inhibition, % at 20 µM; 330,000 compounds, 1.3% hits; AID 463212;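 active = growth inhibition of the mutant yeast at or above 50%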;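 note: temperature-sensitive mutant grown at 25 °C; plate controls were DMSO-treated mutant yeast for no effect and medium wells lacking yeast for full effect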
tim10-1 inh: growth inhibitors of tim10-1 mutant yeast; S. cerevisiae tim10-1 ts strain growth, BacTiter-Glo, 24 h; inhibition, % at 20 µM; 330,000 compounds, 2.2% hits;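 active = inhibition of at least 40%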;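 note: mutant grown at 25 °C; 0% = DMSO wells with yeast and 100% = wells holding no yeast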
Rce1 inhib: blocks yeast Ras-converting enzyme; calls only; yeast membranes, quenched prenylated peptide cleavage fluorescence; 290,000 compounds, 0.27% hits; Q03530;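 active = fall in fluorescence gain of 50% or more versus controls, with final raw signal at or below 3038400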;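 note: plate controls were neutral control wells for no effect and wells lacking membranes for full effect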
Target sequence (Q03530 whole entry, looked up): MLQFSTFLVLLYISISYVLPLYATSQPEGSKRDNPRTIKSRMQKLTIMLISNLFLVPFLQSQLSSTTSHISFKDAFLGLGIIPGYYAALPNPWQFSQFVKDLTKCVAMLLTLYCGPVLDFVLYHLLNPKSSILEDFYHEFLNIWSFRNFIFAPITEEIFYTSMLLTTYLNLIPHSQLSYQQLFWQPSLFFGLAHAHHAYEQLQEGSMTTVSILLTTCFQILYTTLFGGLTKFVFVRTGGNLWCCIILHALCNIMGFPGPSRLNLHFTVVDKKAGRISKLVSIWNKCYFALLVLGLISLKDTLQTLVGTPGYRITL
TIM10 inh: inhibits growth of TIM10 yeast strain | S. cerevisiae TIM10 strain growth, BacTiter-Glo luminescence, 24 h | inhibition, % at 10 µM | 330,000 compounds, 1.4% hits;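 active = inhibition of 40% or more at the single tested concentration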;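 note: wild-type TIM10 isogenic control strain grown at permissive 25 °C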
tim10-1 conf: tim10-1 yeast growth inhibition, confirmed; S. cerevisiae tim10-1 ts strain growth, BacTiter-Glo, 24 h; 7,400 compounds, 56% hits; shares compounds with tim10-1 inh; inhibition, % at 20 µM;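 active = inhibition of yeast growth at or above a set limit in either of two repeat tests at 20 µM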;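 note: tim10-1 mutant grown at permissive 25 °C to find synthetic lethal compounds; 0% = DMSO yeast wells and 100% = medium wells without yeast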
TIM10 conf: TIM10 yeast growth inhibition, confirmed | 4,600 compounds, 63% hits | shares compounds with TIM10 inh | S. cerevisiae tim10 strain growth, BacTiter-Glo luminescence, 24 h | inhibition, % at 10 µM;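 active = inhibition of yeast growth at or above a set limit in either of two replicates at 10 µM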;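 note: this counterscreen used the strain with wild-type TIM10; 0% = yeast with DMSO and 100% = medium wells lacking yeast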
An asterisk follows results filed as active; i = inactive; . = not tested or not shown. Rows were chosen to be rich in hits. Some 3.7% of all compounds tested hit in one or more screens of this group.

SMILES	PfHsp90 yeast 2	tim23-1 inh	tim10-1 inh	Rce1 inhib	TIM10 inh	tim10-1 conf	TIM10 conf
Cc1cc(C)c(S(=O)(=O)ON2C(=O)c3ccccc3C2=O)cc1C	3.1	13.8	70.5*	i	44.7*	60.2*	73.6*
CC(=O)OC(C(=O)NC1CCCCC1)c1ccc(Cl)c(Cl)c1 (configuration not stated)	-11.0	36.4	15.0	i	14.7	.	.
Cc1cccc(N=Nc2c(N)n[nH]c2-c2ccc(Cl)cc2)c1	-54.5	7.8	51.6*	i	56.0*	26.2	12.8
COc1ccc(CC(=O)NC(C)c2nnc(SCC(=O)Nc3cc(C)ccc3OC)n2C)cc1 (configuration not stated)	.	15.4	-1.7	i	4.8	.	.
c1ccc(CNc2ncnc3c2cnn3Cc2ccccc2)cc1	-17.8	8.3	-11.1	i	-2.3	.	.
Cc1cccc(/C=N/NC(=O)c2ccc(NC(=O)c3ccc(F)cc3)cc2)n1	-5.1	-10.5	-21.0	i	5.3	.	.
C/C(=C\c1ccccc1)C1Nc2cccc3cccc(c23)N1	.	25.5	24.0	.	-0.5	.	.
CCOc1ccc(NC(=O)c2ccc(NC(=O)c3cn4c5c(c(N6CCN(C)CC6)c(F)cc5c3=O)OCC4C)cc2)cc1 (configuration not stated)	4.3	31.6	0.5	i	-7.1	.	.
O=C(Nc1ncc2c(n1)-c1ccccc1CC2)c1cccc(Cl)c1	-3.4	40.1	48.9*	i	44.1*	42.9*	22.6
CCNC(=S)N/N=C(\C)c1ccc2ccccc2c1	.	34.7	42.0*	i	53.5*	31.0*	38.1*
COc1cccc(N2CCN(CC(=O)Nc3nc4c(s3)CC(C)CC4)CC2)c1 (configuration not stated)	14.7	37.0	40.2*	i	40.4*	20.5	29.0
COc1ccc(-n2cc(C#N)c(=O)[nH]c2=O)cc1	-5.5	1.2	-11.7	i	-15.1	.	.
CCCCOc1ccc(Nc2cc(Cl)ccc2C(=O)O)cn1	-47.1	34.5	52.1*	i	41.2*	26.4	33.6*
O=C(NCCc1nnc2ccc(NCc3cccnc3)nn12)c1ccccc1F	-14.8	6.5	-5.5	i	-2.0	.	.
Cc1ccc(-n2nnnc2C(Cl)(Cl)c2nnnn2-c2ccc(C)cc2)cc1	128.4*	47.6	45.2*	i	62.2*	14.8	75.2*
Cc1ccc(-c2nn(-c3ccccc3)c3[nH]c(=O)c(CNCc4ccccc4)cc23)cc1	11.2	47.3	52.5*	.	43.3*	46.8*	42.1*
CCOC(=O)COc1ccc2c(=O)c(-c3ccccc3)coc2c1	-10.7	0.7	3.0	i	5.4	.	.
CC(=O)C1=C(C)N2CCN=C2S1	-11.0	-1.3	-10.0	i	21.4	.	.
Cc1ccc(-c2csc(-c3c[nH]c4ccccc34)n2)c(C)c1	-23.2	40.7	41.3*	i	42.8*	38.7*	47.6*
COC(=O)CCCn1c(C)cc(C(=O)CCl)c1C	.	36.2	45.4*	i	41.6*	36.5*	35.5*
O=C1CSCc2nc3ccccc3n21	-9.9	.	.	.	.	.	.
CCCCCC1=NN2C(=O)CC(=O)N=C2S1	20.2	5.4	-22.3	i	8.7	.	.
CCN(C(=O)COC(=O)c1cc(-c2ccccc2)nn1-c1ccccc1)C1CCS(=O)(=O)C1 (configuration not stated)	-12.4	5.0	12.5	i	5.3	.	.
Cc1sc2ncnc(Oc3ccc(-n4ccnc4)cc3)c2c1C	-21.2	46.4	52.4*	i	69.0*	53.0*	-5.5
CC(C)(C)c1cc(OC(=O)c2ccccc2F)ccc1O	-19.4	35.9	45.4*	i	48.4*	24.3	42.7*
SMILES	PfHsp90 yeast 2	tim23-1 inh	tim10-1 inh	Rce1 inhib	TIM10 inh	tim10-1 conf	TIM10 conf
CC(=O)Oc1ccc(-n2c(=O)c3ccccc3c3ccccc3c2=O)cc1	15.6	30.9	10.7	i	0.9	.	.
Cc1ccc(C)c(OCCC(=O)N2CCN(S(=O)(=O)c3cc(C)ccc3C)CC2)c1	-27.9	31.2	30.2	i	29.0	.	.
Cc1nnc(NC(=O)c2sc3ccccc3c2Cl)s1	17.9	-0.5	18.1	i	27.5	.	.
COc1ccc(CC(=O)O/N=C(\N)Cc2cccc3ccccc23)cc1	-0.2	16.5	44.1*	i	47.7*	49.9*	53.0*
O=C(Cc1ccc(Br)c2ccccc12)N/N=C/c1ccccn1	-6.4	7.3	41.2*	i	40.1*	21.0	32.0*
CC(C)COc1cccc(C(=O)NC(=S)NCc2cccnc2)c1	0.5	38.5	47.4*	i	43.4*	20.9	-19.0
COc1cccc(CNC(=O)C(=O)NCC2CCCN2S(=O)(=O)c2cc(C)ccc2C)c1 (configuration not stated)	.	29.6	21.1	i	7.3	.	.
C/C(=N\NC(=S)NCc1ccccc1)c1ccccc1	-16.2	30.8	47.0*	i	44.5*	43.9*	40.0*
CC(C)(C)c1cnnn1-c1ccc(NC(=O)c2ccc(Br)o2)cc1	-8.1	37.2	47.3*	i	46.5*	42.5*	39.3*
O=C(Nc1ccccc1C(=O)NCc1ccccc1)c1ccccc1	7.1	36.3	47.3*	i	45.6*	42.0*	27.4
CC(C)Sc1nc2c(c(=O)[nH]1)C(c1cccs1)C1=C(CC(C)(C)CC1=O)N2 (configuration not stated)	10.6	20.4	12.9	i	-3.7	.	.
S=C(NCCN1CCOCC1)N/N=C/c1c2ccccc2cc2ccccc12	-6.2	30.1	56.7*	.	41.9*	43.2*	-18.4
O=C(COc1ccc(Cl)cc1Cl)NNC(=O)c1cccnc1	-3.9	9.9	8.2	i	-11.3	.	.
N/C(=N\OC(=O)Cc1cccc2ccccc12)c1ccccn1	-0.9	9.8	60.4*	i	43.3*	49.0*	38.3*
Cc1cccc(/C(N)=N/OC(=O)CCCN2C(=O)c3ccccc3C2=O)c1	10.6	27.7	15.3	i	2.1	.	.
O=C1c2cccc3c([N+](=O)[O-])ccc(c23)C(=O)N1O	12.1	45.9	-20.5	i	15.3	.	.
COc1cc(CO)cc(Br)c1OCC(=O)N1CCCCC1	12.0	-2.8	3.8	i	2.3	.	.
Nc1n[nH]c(N)c1N=Nc1ccc2c(c1)OCO2	-11.2	-0.9	-17.8	i	1.8	.	.
O=C(NC1CCCC1)C(c1ccc(Cl)cc1)N(Cc1ccc(F)cc1)C(=O)CCl (configuration not stated)	-14.0	46.4	48.9*	i	46.6*	40.2*	-1.1
O=C1N/C(=C\c2ccc(O)cc2)C(=O)c2ccccc21	.	40.1	54.9*	i	47.8*	42.0*	35.5*
CC(=NNc1nc2ccccc2s1)c1ccncn1	-19.3	.	.	.	.	.	.

Screening data deposited in PubChem BioAssay by several laboratories.
